Measurements from PubChem BioAssay AID1159580 (chemical genetic matrix, 2015).
Several values for one entry are separate records, joined by “and”; a condition that tells them apart may be missing. Identical values can stand only once. Screen size: about 5,500 compounds; about 2,000 (36%) were called active. Inconclusive results (about 18%) are left out. Rule as the data show it: active = normalized growth mostly below about 0.91 (no sharp cut-off); inconclusive = no clear call, values can overlap the other calls; inactive = mostly above about 0.92. Some of the results follow.

Assay: chemical genetic growth profiling, strain panel (AID 1159580);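 also: tested at 20 µM; growth read once vehicle control cultures reached saturation at 30 °C; 1 = growth at the plate median or of vehicle wells; lower values mean less growth of the strain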
Details: S. cerevisiae deletion strains, growth OD
[1] = locus YAL040C, strain CLN3, stronger effect = lower value
[2] = locus YCL061C, strain MRC1 (second series), stronger effect = lower value
[3] = locus YDR363W, strain ESC2, stronger effect = lower value
[4] = locus YER002W, strain NOP16, stronger effect = lower value
[5] = locus YGR229C, strain SMI1, stronger effect = lower value
[6] = locus YMR263W, strain SAP30, stronger effect = lower value
[7] = locus YNL175C, strain NOP13, stronger effect = lower value
[8] = locus YNL197C, strain WHI3, stronger effect = lower value
[9] = locus YNL224C, strain SQS1, stronger effect = lower value
[10] = locus YOR083W, strain WHI5 (second series), stronger effect = lower value
[11] = locus YPL241C, strain CIN2, stronger effect = lower value

Measured: normalized growth

NN=C(N)N
inactive: locus YAL013W, strain DEP1, stronger effect = lower value 1.03 and 1.01 | [1] 0.987 and 0.992 | [2] 1 | [3] 1.03 | [4] 1.03 and 0.995 | [5] 1.03 | [6] 1.01 | locus YNL153C, strain GIM3, stronger effect = lower value 1.01 | [7] 1.02 and 1.01 | [8] 1.01 | [9] 0.993 and 1.03 | [10] 1.02 and 1.01 | [11] 1.01

CCN(CC)c1ncnc2c1ncn2[C@@H]1O[C@H](COP(=O)(O)OP(=O)(O)C(Br)(Br)P(=O)(O)O)[C@@H](O)[C@H]1O
inactive: [1] 1.05 | [2] 1 | [3] 0.937 | [4] 1 | [5] 0.992 | [6] 0.991 | locus YNL128W, strain TEP1, stronger effect = lower value 1 | [7] 0.992 | [8] 0.977 | [9] 0.971 | locus YNL322C, strain KRE1, stronger effect = lower value 0.995 | [10] 0.979 | [11] 1.01

O=C(NCC1COc2ccccc2O1)c1ccc(Cl)cc1 (configuration not stated)
inactive: locus YAR019C, strain CDC15, stronger effect = lower value 0.956 | locus YBL105C, strain PKC1, stronger effect = lower value 0.952 | locus YBR135W, strain CKS1, stronger effect = lower value 0.935 | locus YBR136W, strain MEC1, stronger effect = lower value 0.957 | locus YBR160W, strain CDC28, stronger effect = lower value 0.959 | locus YDL017W, strain CDC7, stronger effect = lower value 0.944 | locus YDL028C, strain MPS1, stronger effect = lower value 0.951 | locus YDL101C, strain DUN1, stronger effect = lower value 0.98 | locus YDL108W, strain KIN28, stronger effect = lower value 0.951 | locus YDL132W, strain cdc53, stronger effect = lower value 0.936 | locus YDL214C, strain PRR2, stronger effect = lower value 0.837 | locus YDR052C, strain DBF4, stronger effect = lower value 0.973 | locus YDR054C, strain cdc34, stronger effect = lower value 0.933 | locus YDR226W, strain ADK1, stronger effect = lower value 0.949 | locus YDR477W, strain SNF1, stronger effect = lower value 0.734 | locus YER123W, strain YCK3, stronger effect = lower value 0.75 | locus YFL009W, strain cdc4, stronger effect = lower value 0.942 | locus YFL029C, strain CAK1, stronger effect = lower value 0.933 | locus YFR003C, strain YPI1, stronger effect = lower value 0.956 | locus YFR028C, strain CDC14, stronger effect = lower value 0.942 | locus YGR040W, strain KSS1, stronger effect = lower value 0.692 | locus YGR052W, strain FMP48, stronger effect = lower value 0.899 | locus YGR092W, strain DBF2, stronger effect = lower value 0.753 | locus YHR079C, strain IRE1, stronger effect = lower value 0.759 | locus YHR082C, strain KSP1, stronger effect = lower value 0.88 | locus YHR205W, strain SCH9, stronger effect = lower value 0.901 | locus YIL147C, strain SLN1, stronger effect = lower value 0.929 | locus YJL095W, strain BCK1, stronger effect = lower value 0.586 | locus YJL128C, strain PBS2, stronger effect = lower value 0.948 | locus YJL157C, strain FAR1, stronger effect = lower value 0.84 | locus YJR016C, strain ILV3, stronger effect = lower value 0.936 | locus YJR066W, strain TOR1, stronger effect = lower value 0.714 | locus YKL048C, strain ELM1, stronger effect = lower value 0.895 | locus YKL067W, strain YNK1, stronger effect = lower value 0.842 | locus YKL101W, strain HSL1, stronger effect = lower value 0.92 | locus YKL193C, strain SDS22, stronger effect = lower value 0.933 | locus YLR113W, strain HOG1, stronger effect = lower value 0.935 | locus YLR133W, strain CKI1, stronger effect = lower value 0.88 | locus YLR403W, strain SFP1, stronger effect = lower value 0.699 | locus YML070W, strain DAK1, stronger effect = lower value 0.827 | locus YMR001C, strain CDC5, stronger effect = lower value 0.896 | locus YMR205C, strain PFK2 (second series), stronger effect = lower value 0.82 | locus YMR277W, strain FCP1, stronger effect = lower value 0.923 | locus YNL006W, strain LST8, stronger effect = lower value 0.929 | locus YNL020C, strain ARK1, stronger effect = lower value 0.86 | locus YNL161W, strain CBK1, stronger effect = lower value 0.958 | locus YNL183C, strain NPR1, stronger effect = lower value 0.796 | locus YNL207W, strain RIO2, stronger effect = lower value 0.91 | locus YNL222W, strain SSU72, stronger effect = lower value 0.948 | locus YNL307C, strain MCK1 (second series), stronger effect = lower value 0.872 | locus YOL078W, strain AVO1, stronger effect = lower value 0.93 | locus YOL136C, strain PFK27, stronger effect = lower value 0.802 | locus YOR061W, strain CKA2, stronger effect = lower value 0.886 | locus YOR119C, strain RIO1, stronger effect = lower value 0.723 | locus YOR231W, strain MKK1, stronger effect = lower value 0.771 | locus YOR329C, strain SCD5, stronger effect = lower value 0.938 | locus YPL204W, strain HRR25, stronger effect = lower value 0.682 | locus YPL209C, strain IPL1, stronger effect = lower value 0.952 | locus YPL256C, strain CLN2, stronger effect = lower value 0.867 | locus YPR025C, strain CCL1, stronger effect = lower value 0.951 | locus YPR106W, strain ISR1, stronger effect = lower value 0.968 | locus YPR111W, strain DBF20, stronger effect = lower value 0.962 | strain NNK1, stronger effect = lower value 0.958 | strain TSCII, stronger effect = lower value 0.92
active: locus YER133W, strain GLC7, stronger effect = lower value 0.463 | locus YFR019W, strain FAB1, stronger effect = lower value 0.745 | locus YHR030C, strain SLT2, stronger effect = lower value 0.638 | locus YJR066W, strain TOR1 (second series), stronger effect = lower value 0.561 | locus YKL203C, strain TOR2, stronger effect = lower value 0.708 | locus YPL031C, strain PHO85, stronger effect = lower value 0.662 | locus YPL153C, strain RAD53, stronger effect = lower value 0.649
